Assay results: PubChem BioAssay (NCATS)
Records with an inconclusive call do not appear. Calls of active or inactive are those of the source. The call rests on the fitted dose curve; in most records, active means well fitted curve in the direction sought with a large enough effect; inconclusive means small, poorly fitted or top-dose-only effect, or another doubt; inactive means no such curve, though single readings can be large; an effect the other way counts as inactive or inconclusive.

Assays:
[1] = MultiTox-Fluor Cytotoxicity Assay - LYMP1-002 - Live Cells (AID 955); conditions: LYMP1-002 lymphoblastoid live-cell protease fluorescence viability; series mostly up to 46.1 µM;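 further: cells exposed to compound for 16 hours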
In short: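 Human lymphoblastoid LYMP1-002 cells, 2500/well, treated 16 h at 37 C in complete medium. Live-cell protease activity via GF-AFC fluorescence (Ex/Em 405/510) after 60 min reagent incubation; AC50 from Hill fits.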

[2] = MultiTox-Fluor Cytotoxicity Assay - LYMP1-002 - Dead Cells (AID 960); conditions: LYMP1-002 lymphoblastoid cells, dead-cell protease fluorescence; series mostly up to 46.1 µM;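 further: cells exposed to compound for 16 h at 37 °C; nearly all actives have a fitted effect of over 60% in size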
In short: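 Human lymphoblastoid LYMP1-002 cells, 2500/well, treated 16 h at 37 C; dead-cell protease cleavage of bis-AAF-R110 read by fluorescence (485/520); normalized to DMSO and 15 uM tetraoctylammonium bromide; AC50 from Hill fit.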

[3] = MultiTox-Fluor Cytotoxicity Assay - LYMP1-003 - Dead Cells (AID 961); conditions: LYMP1-003 lymphoblastoid cells, dead-cell protease fluorescence; series mostly up to 92.2 µM;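 further: cells exposed to compound for 16 h at 37 °C; nearly all actives have a fitted effect of over 70% in size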
In short: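 Human lymphoblastoid LYMP1-003 cells (2500/well) were treated with compounds for 16 hr at 37 C in complete medium. Dead-cell protease release was read by bis-AAF-R110 fluorescence (Ex/Em 485/520). AC50 came from Hill fits, normalized to DMSO and 15 uM tetraoctylammonium bromide.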

[4] = MultiTox-Fluor Cytotoxicity Assay - LYMP1-003 - Live Cells (AID 962); conditions: LYMP1-003 lymphoblastoid cells, MultiTox-Fluor live-cell protease fluorescence; series mostly up to 92.2 µM;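 further: cells exposed to compound for 16 hours at 37 °C; cytotoxic hits lower the live-cell protease signal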
In short: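 LYMP1-003 lymphoblastoid cells, 2500/well in complete medium, treated 16 h at 37 C; live-cell protease cleavage of GF-AFC read by fluorescence (Ex/Em 405/510) after 60 min reagent; AC50 from Hill fits of concentration-response.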

[5] = Cell Viability - LYMP1-003 - Assay at 24 hr (AID 963); conditions: LYMP1-003 lymphoblastoid cell viability; series mostly up to 92.2 µM
In short: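 Human lymphoblastoid LYMP1-003 cells, 2500/well, treated 24 h at 37 C in complete medium. Viability read as intracellular ATP by CellTiter-Glo luminescence after 30 min at room temperature; AC50 from Hill-equation fits of qHTS concentration-response.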

[6] = Cell Viability - LYMP1-003 - Assay at 40 hr (AID 964); conditions: LYMP1-003 lymphoblastoid viability; series mostly up to 92.2 µM; further: nearly all actives have a fitted effect of over 60% in size
In short: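 LYMP1-003 human lymphoblastoid cells, 2500/well, preincubated 5 h at 37 C, then treated with compound for 40 h at 37 C. Intracellular ATP read by CellTiter-Glo luminescence after 30 min at room temperature; AC50 from Hill-equation fits.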

[7] = Cell Viability - LYMP2-003 (AID 965); conditions: LYMP2-003 lymphoblastoid cell viability; series mostly up to 92.2 µM;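 further: cells exposed to compounds for 24 h before reading; nearly all actives have a fitted effect of over 50% in size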
In short: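 CellTiter-Glo luminescence (cellular ATP) after 24 h compound exposure at 37 C in complete medium; 2500 cells/well, 5 h settling beforehand. Concentration-response fitted to standard Hill equation for AC50. Tetraoctylammonium bromide served as positive control.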

[8] = Cell Viability - LYMP2-004 (AID 966); conditions: LYMP2-004 lymphoblastoid cell viability, qHTS; series mostly up to 92.2 µM; further: nearly all actives have a fitted effect of over 65% in size
In short: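 Lymphoblastoid LYMP2-004 cells, 2500 per well, were preincubated for 5 hr and then treated with compound for 24 h at 37 C in complete medium. Viability was read as cellular ATP by CellTiter-Glo luminescence, and AC50 values were taken from Hill fits to concentration-response data.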

[9] = Cell Viability - LYMP2-005 (AID 967); conditions: LYMP2-005 lymphoblastoid cell viability; series mostly up to 92.2 µM
In short: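 Steps: seed 2500 LYMP2-005 cells/well, incubate 5 h at 37 C, add compound, incubate 24 h at 37 C, add CellTiter-Glo, wait 30 min at RT, read luminescence. Concentration-response data fitted to Hill equation for AC50.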

[10] = Cell Viability - LYMP2-009 (AID 968); conditions: LYMP2-009 lymphoblastoid cell viability; series mostly up to 92.2 µM; further: nearly all actives have a fitted effect of over 55% in size
[11] = Cell Viability - LYMP2-011 (AID 969); conditions: LYMP2-011 lymphoblastoid cells viability; series mostly up to 92.2 µM; further: nearly all actives have a fitted effect of over 60% in size
In short: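 2500 cells/well in complete medium, compound-treated 24 h at 37 C. Viability read as intracellular ATP by CellTiter-Glo luminescence after 30 min at room temperature. AC50 from Hill fits of qHTS concentration-response data.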

[12] = Cell Viability - LYMP2-013 (AID 970); conditions: LYMP2-013 lymphoblastoid cells viability; series mostly up to 92.2 µM; further: nearly all actives have a fitted effect of over 55% in size
In short: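 Human lymphoblastoid LYMP2-013 cells, 2500/well, treated 24 h at 37 C in complete medium; viability as intracellular ATP by CellTiter-Glo luminescence after 30 min. AC50 from Hill fits of qHTS concentration-response.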

[13] = Cell Viability - LYMP2-015 (AID 971); conditions: LYMP2-015 lymphoblastoid cell viability; series mostly up to 92.2 µM; further: nearly all actives have a fitted effect of over 55% in size
In short: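 LYMP2-015 human lymphoblastoid cells (2500/well) in complete medium, compound-treated 24 h at 37 C; viability read as cellular ATP by CellTiter-Glo luminescence after 30 min at room temperature. AC50 from Hill-equation fits of qHTS concentration-response data.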

[14] = Cell Viability - LYMP2-017 (AID 972); conditions: LYMP2-017 lymphoblastoid cell viability; series mostly up to 92.2 µM; further: nearly all actives have a fitted effect of over 55% in size
In short: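 LYMP2-017 human lymphoblastoid cells (2500/well) settled 5 hr at 37 C, then exposed to compound 24 hr at 37 C in complete medium. Viability taken as intracellular ATP by CellTiter-Glo luminescence after 30 min at RT; AC50 from Hill fits.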

[15] = Cell Viability - LYMP2-019 (AID 973); conditions: LYMP2-019 lymphoblastoid cell line viability; series mostly up to 92.2 µM; further: nearly all actives have a fitted effect of over 55% in size
In short: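 Human lymphoblastoid LYMP2-019 cells (2500/well) preincubated 5 h at 37 C, then treated 24 h at 37 C in complete medium. Viability by CellTiter-Glo ATP luminescence after 30 min at room temperature; AC50 from Hill fits.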

[16] = Cell Viability - LYMP2-021 (AID 974); conditions: LYMP2-021 lymphoblastoid cells viability; series mostly up to 92.2 µM
In short: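 Human lymphoblastoid LYMP2-021 cells, 2500/well in complete medium, treated 24 hours at 37 C. Intracellular ATP by CellTiter-Glo luminescence (30 min, RT); AC50 from Hill fits of concentration-response.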

[17] = Cell Viability - LYMP2-023 (AID 975); conditions: LYMP2-023 lymphoblastoid cell viability; series mostly up to 92.2 µM
In short: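 LYMP2-023 human lymphoblastoid cells, 2500/well, preincubated 5 hr at 37 C, then compound-treated 24 hr at 37 C in complete medium. CellTiter-Glo luminescence (ATP) after 30 min at room temperature; AC50 from Hill-equation fits; tetraoctylammonium bromide positive control.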

[18] = Cell Viability - LYMP2-025 (AID 976); conditions: LYMP2-025 lymphoblastoid cell viability; series mostly up to 92.2 µM
In short: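 Human lymphoblastoid LYMP2-025 cells, 2500/well, exposed 24 h at 37 C in complete medium in 1536-well qHTS. Viability as cellular ATP by CellTiter-Glo luminescence; AC50 from Hill fits of concentration-response data.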

[19] = Cell Viability - LYMP2-002 (AID 977); conditions: LYMP2-002 lymphoblastoid cell viability, qHTS; series mostly up to 92.2 µM
In short: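 Luminescent ATP readout (CellTiter-Glo, 30 min room temperature) after 24 h compound exposure at 37 C of a human lymphoblastoid line, 2500 cells/well. AC50 values derived by standard Hill fitting of qHTS concentration-response data.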

[20] = Cell Viability - LYMP2-006 (AID 978); conditions: LYMP2-006 lymphoblastoid cell viability, qHTS; series mostly up to 92.2 µM; further: nearly all actives have a fitted effect of over 60% in size
In short: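 qHTS, 1536-well; 2500 cells/well, 5 hr 37 C; cpd 24 hr 37 C; CellTiter-Glo 30 min RT; luminescence. Tetraoctylammonium bromide pos. ctrl. AC50 via Hill eqn.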

Measured: Potency

CCOC(C)OCC
inactive: all assays above

Oc1ccc(/C=C/c2cc(O)cc(O)c2)cc1
not listed: [6] | [9]
inactive: all other assays above

OC[C@H]1O[C@@H]2O[C@H]3[C@H](O)[C@@H](O)[C@@H](O[C@H]4[C@H](O)[C@@H](O)[C@@H](O[C@H]5[C@H](O)[C@@H](O)[C@@H](O[C@H]6[C@H](O)[C@@H](O)[C@@H](O[C@H]7[C@H](O)[C@@H](O)[C@@H](O[C@H]1[C@H](O)[C@H]2O)O[C@@H]7CO)O[C@@H]6CO)O[C@@H]5CO)O[C@@H]4CO)O[C@@H]3CO
inactive: all assays above

CCCCO
inactive: all assays above

NCCN
inactive: all assays above

CC[C@H]1OC(=O)[C@H](C)[C@@H](O[C@H]2C[C@@](C)(OC)[C@@H](O)[C@H](C)O2)[C@H](C)[C@@H](O[C@@H]2O[C@H](C)C[C@H](N(C)C)[C@H]2O)[C@](C)(O)C[C@@H](C)CN(C)[C@H](C)[C@@H](O)[C@]1(C)O
inactive: all assays above

Oc1cccc(O)c1O
not listed: [6] | [7] | [8] | [10] | [16]
inactive: all other assays above

Nc1ncnc2c1ncn2[C@H]1CC[C@@H](CO)O1
inactive: all assays above

CO/N=C(/C(=O)N[C@@H]1C(=O)N2C(C(=O)O)=C(COC(N)=O)CS[C@H]12)c1ccco1
not listed: [2]
inactive: all other assays above
